We go through 6 molecules from PubChem BioAssay.

A short description of assay [1]: growth inhibition of DIPG glioma cells, dose response, cell-based, JHH-DIPG-1, MIPE4.0, CellTiter-Glo, qHTS (AID 1347062; cut-off not given, nearly all actives have AC50 up to about 27 µM). The note with it: JHH-DIPG-1 viability, CellTiter-Glo ATP luminescence.
A short description of assay [2]: SU-DIPG-XXV glioma cell viability, MIPE5.0 library, qHTS (AID 1347068; cut-off not given, nearly all actives have IC50 up to about 30 µM;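 for IC50: cells exposed to compound for 48 hours before viability readout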).
Assay [3] is described as follows: sensitizers of A549 cells to miR-34 induction, primary screen, imaging, A549 dox-inducible miR-34, nuclei and caspase counts (AID 1347080;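 active = compounds whose cell count with miR-34 switched on is under 0.7 times the count with it off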). The note with it: A549 miR-34 inducible, Hoechst nuclei count, 48 h.
Assay [4] can be described thus: modifiers of HSF1 nuclear foci, imaging, Selleck Cancer Library (AID 1347162; in the data active = plate-normalised HSF1 focus index below about 0.46). The settings on record: human cells, at 10 µM; SSMD: measured here: HSF1 foci SSMD mean; cell count: measured here: cell number; plate-normalised HSF1 focus index: stronger effect = lower value.
Assay [5] in a line: survival rescue of mitochondrial mutant cells in low glucose, primary screen, MELAS cybrids, Rieske KO mouse fibroblasts, CellTiter-Glo (AID 1508586;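 active = mean z-score across replicates of 1.96 or higher in either the MELAS or the Rieske mutant cell line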;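 note: z relative to plate mean and SD of compound and empty wells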).
Assay [6] can be described thus: ovarian cancer cell viability with rucaparib, profiling panel, oncology-focused library, rucaparib conditional (AID 1508598). The note with it: patient-derived ovarian cancer cells, CellTiter-Glo viability, 144 h, stronger effect = lower value. In general terms: ATP-based viability assays read luminescence as a measure of living cells.
The nature of assay [7]: growth inhibition of DIPG glioma cells, dose response, cell-based, SU-DIPG-IV, MIPE4.0, CellTiter-Glo, qHTS (AID 1347063; cut-off not given, nearly all actives have AC50 up to about 30 µM;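 note: compound exposure lasted 48 hours before the viability readout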). The settings on record: SU-DIPG-IV viability, CellTiter-Glo ATP luminescence.
Assay [8] is described as follows: growth inhibition of DIPG glioma cells, dose response, cell-based, SU-DIPG-XIII, MIPE5.0, CellTiter-Glo, qHTS (AID 1347064; cut-off not given, nearly all actives have AC50 up to about 23 µM;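 for AC50: cells exposed to compound for 48 hours before the viability read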). The note with it: SU-DIPG-XIII viability, CellTiter-Glo ATP luminescence.
The nature of assay [9]: viability loss in pontine glioma line – cell-based, SU-DIPG-XXV, MIPE5.0, CellTiter-Glo, qHTS, dose response (AID 1347065; cut-off not given, nearly all actives have AC50 up to about 26 µM;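 note: cells exposed to compound for 48 hours before ATP readout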). The settings on record: CellTiter-Glo ATP luminescence.
Assay [10] can be described thus: SU-DIPG-VI glioma cell viability, MIPE4.0 library, CellTiter-Glo luminescence, qHTS (AID 1347066; cut-off not given, nearly all actives have AC50 up to about 30 µM;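 note: cells exposed to compound for 48 hours before readout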). The settings on record: CellTiter-Glo ATP luminescence.

One may read the viability as a read-out of living cells in per cent, often relative to untreated cells. A word on the AC50: it is the concentration giving half of the maximal activity seen. Broadly, the IC50 is the midpoint of a concentration-inhibition curve.

Each structure is given as a SMILES string. Inconclusive results are not listed. Calls of active or inactive are those of the source.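 Rule for the calls, unless noted: active = normalized viability below 100% at a tested concentration; inactive = the rest.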

Regarding `O=C(Nc1cccnc1)N1CCC(Cc2cccc(Oc3ccc(C(F)(F)F)cn3)c2)CC1`, the call in [1] and in assay [2] was inactive. Also, the fold change in assay [3] (stronger effect = lower value, cell number ratio, induced over uninduced) is 1.36 (inactive); in [3] (measured here: relative caspase fold change +Dox/-Dox) it was 0.837. Further, the cell count stood at 4250 in assay [3] (measured here: total cells with miR-34 induction, stronger effect = lower value); 3120 in [3] (measured here: total cells without miR-34 induction); 7690 in assay [4]. In assay [4], this molecule displayed an SSMD of 3.05. Moreover, in assay [4], the plate-normalised HSF1 focus index is 1.19 (inactive). Further, the z-score is -0.261 (inactive) in [5] (MELAS cybrid survival, CellTiter-Glo 48 h, stronger effect = higher value) and -0.332 in assay [5] (Rieske KO mouse fibroblast survival, CellTiter-Glo 72 h). The viability in assay [6] (at 0.000305 µM, OCI-C5x cells, with rucaparib 10 µM, 100% = cells with rucaparib alone) was 111% (inactive); in [6] (at 0.000305 µM, OCI-C5x cells, without rucaparib), 123% (inactive); in assay [6] (at 0.000305 µM, OCI-P5x cells, with rucaparib 20 µM, 100% = cells with rucaparib alone), 110% (inactive); in [6] (at 0.000305 µM, OCI-P5x cells, without rucaparib), 110% (inactive); in assay [6] (at 0.00122 µM, OCI-C5x cells, with rucaparib 10 µM, 100% = cells with rucaparib alone), 108% (inactive); in [6] (at 0.00122 µM, OCI-C5x cells, without rucaparib), 129% (inactive). The viability is 111% (inactive) in [6] (at 0.00122 µM, OCI-P5x cells, with rucaparib 20 µM, 100% = cells with rucaparib alone); 99.8% (active) in assay [6] (at 0.00122 µM, OCI-P5x cells, without rucaparib); 128% (inactive) in assay [6] (at 0.00488 µM, OCI-C5x cells, with rucaparib 10 µM, 100% = cells with rucaparib alone); 120% (inactive) in assay [6] (at 0.00488 µM, OCI-C5x cells, without rucaparib); 112% (inactive) in [6] (at 0.00488 µM, OCI-P5x cells, with rucaparib 20 µM, 100% = cells with rucaparib alone); 102% (inactive) in [6] (at 0.00488 µM, OCI-P5x cells, without rucaparib). Also, the viability is 116% (inactive) in [6] (at 0.0195 µM, OCI-C5x cells, with rucaparib 10 µM, 100% = cells with rucaparib alone); 118% (inactive) in [6] (at 0.0195 µM, OCI-C5x cells, without rucaparib); 105% (inactive) in [6] (at 0.0195 µM, OCI-P5x cells, with rucaparib 20 µM, 100% = cells with rucaparib alone); 102% (inactive) in assay [6] (at 0.0195 µM, OCI-P5x cells, without rucaparib); 114% (inactive) in assay [6] (at 0.0781 µM, OCI-C5x cells, with rucaparib 10 µM, 100% = cells with rucaparib alone); 117% (inactive) in assay [6] (at 0.0781 µM, OCI-C5x cells, without rucaparib). Also, the viability was 103% (inactive) in assay [6] (at 0.0781 µM, OCI-P5x cells, with rucaparib 20 µM, 100% = cells with rucaparib alone); 102% (inactive) in assay [6] (at 0.0781 µM, OCI-P5x cells, without rucaparib); 117% (inactive) in [6] (at 0.313 µM, OCI-C5x cells, with rucaparib 10 µM, 100% = cells with rucaparib alone); 117% (inactive) in assay [6] (at 0.313 µM, OCI-C5x cells, without rucaparib); 106% (inactive) in assay [6] (at 0.313 µM, OCI-P5x cells, with rucaparib 20 µM, 100% = cells with rucaparib alone); 98.4% (active) in [6] (at 0.313 µM, OCI-P5x cells, without rucaparib). Moreover, the viability in assay [6] (at 1.25 µM, OCI-C5x cells, with rucaparib 10 µM, 100% = cells with rucaparib alone) is 134% (inactive); in [6] (at 1.25 µM, OCI-C5x cells, without rucaparib), 129% (inactive); in [6] (at 1.25 µM, OCI-P5x cells, with rucaparib 20 µM, 100% = cells with rucaparib alone), 100% (inactive); in assay [6] (at 1.25 µM, OCI-P5x cells, without rucaparib), 96.3% (active); in assay [6] (at 5 µM, OCI-C5x cells, with rucaparib 10 µM, 100% = cells with rucaparib alone), 126% (inactive); in assay [6] (at 5 µM, OCI-C5x cells, without rucaparib) it was 124% (inactive). Also, the viability was 87.1% (active) in [6] (at 5 µM, OCI-P5x cells, with rucaparib 20 µM, 100% = cells with rucaparib alone) and 85.5% (active) in [6] (at 5 µM, OCI-P5x cells, without rucaparib).

For `CC(C)N(CCCNC(=O)Nc1ccc(C(C)(C)C)cc1)C[C@H]1O[C@@H](n2cc(Br)c3c(N)ncnc32)[C@H](O)[C@@H]1O`, in assay [7], the AC50 is 14.8 µM (active). Also, the IC50 in [2] was 23.5 µM (active).

For the molecule `O=C(O)c1ccc(CCCc2ccc(OCCc3ccc(F)cc3)cc2)o1`, the molecule was called inactive in assay [8].

For `CC(C)NC(=O)COc1cccc(-c2nc(Nc3ccc4[nH]ncc4c3)c3ccccc3n2)c1`, the AC50 in [8] is 5.9 µM (active); in [9], 5.25 µM (active).

For the molecule `COc1cc(N2CCC(C(N)=O)CC2)ccc1Nc1nc(N)c(Cl)c(Nc2ccccc2S(=O)(=O)C(C)C)n1`, the AC50 in [7] was 5.9 µM (active).

As for `C[C@@H](N)c1ccc(C(=O)Nc2ccnc3[nH]ccc23)cc1`, the concentration at half-maximal activity (AC50) in [7] was 0.418 µM (active). Besides, the result in assay [10] was inactive. The IC50 in assay [2] is 18.6 µM (active).
